# Most compounds without a hit are left out; they make up all but 2.2% or so of the library.
# IDH1 R132H inh: human IDH1 R132H inhibition; IDH1-R132H enzyme, NADPH consumption, diaphorase/resazurin fluorescence; Potency, µM (highest dose often 76.6 µM), usual class: inhibitors; 390,000 compounds, 0.093% hits; AID 602179; further: nearly all actives have a fitted effect of over 65% in size
# Target sequence (O75874 whole entry R132H, stated change not applied): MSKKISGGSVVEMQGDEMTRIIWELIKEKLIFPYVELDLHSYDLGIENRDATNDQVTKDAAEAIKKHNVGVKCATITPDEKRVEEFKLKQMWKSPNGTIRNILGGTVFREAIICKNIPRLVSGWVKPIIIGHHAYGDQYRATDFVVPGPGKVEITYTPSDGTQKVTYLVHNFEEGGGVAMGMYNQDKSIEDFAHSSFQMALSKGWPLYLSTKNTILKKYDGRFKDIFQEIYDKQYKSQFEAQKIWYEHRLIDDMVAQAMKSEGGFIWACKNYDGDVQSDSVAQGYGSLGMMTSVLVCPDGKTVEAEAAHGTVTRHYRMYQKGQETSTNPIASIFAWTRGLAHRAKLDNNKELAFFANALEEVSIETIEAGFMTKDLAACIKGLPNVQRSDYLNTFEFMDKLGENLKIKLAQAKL
#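 IDH1-R132H (0.5 ug/mL dispensed) in pH 7.5 Tris buffer was preincubated 30 min with compound, then given a substrate mix of 0.016 mM NADPH and 2 mM alpha-KG for 80 min at room temperature; remaining NADPH was read by diaphorase/resazurin fluorescence.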
# LDHA inh: inhibitors of human lactate dehydrogenase A. 480,000 compounds, 0.15% hits. activity change, % (values are at about 110 or 230 µM). purified LDHA, NADH/diaphorase-resazurin fluorescence; hits give low values. P00338; in the data active means activity change below about -30%; inconclusive means mostly about -25% to -30%
#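 Resorufin fluorescence (ex540/em590), read at 0 and 20 min after diaphorase/resazurin addition, reports the NADH left after a 5 min room-temperature reaction of 2 nM human LDH5 with 0.06 mM NADH and 0.2 mM pyruvate.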
# ATXN2 expr inh: reduces ATXN2 reporter expression in HEK-293 cells. 360,000 compounds, 0.72% hits. HEK-293 ATXN2-luciferase reporter, luminescence, 24 h. Potency, µM (doses to about 57 µM), usual class: inhibitors; further: nearly all actives have a fitted effect of over 55% in size
#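 ATXN2-luciferase reporter cells (luciferase flanked by upstream and downstream ATXN2 gene portions) were treated 24 h at 37 °C with compounds at up to 57 uM. SteadyGlo luminescence gave expression; GF-AFC fluorescence gave viability.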
# TGFb inhibitor: TGF-b pathway inhibition | AID 588855 | Potency, µM (top dose mostly 46.1 µM), hits mostly inhibitors | HepG2 CAGA-GFP TGF-b/SMAD3 reporter, GFP fluorescence, 18 h; TGF-beta stimulated, 500 pg/mL final | 410,000 compounds, 1.2% hits; further: nearly all actives have a fitted effect of over 65% in size
#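 Per well, imaged GFP fluorescence of HEPG2 CAGA-GFP cells gives the signal; cells get compound, then TGF-beta (500 pg/mL final), 18 h at 37 degrees C; %Activity versus -TGF-beta and +DMSO controls.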
# HepG2 tox: counter-screen for TGF-b inhibitors: cytotoxicity in HepG2 cells. HepG2 CAGA-GFP viability, ATP luminescence, 18 h. Potency, µM (titrated, usually from 46.1 µM), most hits filed as cytotoxic. 410,000 compounds, 0.76% hits
#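 HepG2 CAGA-GFP cells (1000/well, DMEM with 1% FBS) received compound, then TGF-beta at 500 pg/mL final, and were incubated 18 hours at 37 degrees C. Viability was read by CellTiter-Glo luminescence. Media-only wells were set as complete cell-killing and DMSO as no toxicity.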
# ATXN viability: cell viability loss in ATXN counter-screen | S2 cells (HEK-293 line with an ATXN2-luciferase reporter) viability, CellTiter-Fluor protease fluorescence, 24 h | Potency, µM (top dose mostly 56.7 µM), actives largely listed as cytotoxic | 400,000 compounds, 0.49% hits | AID 651635; further: nearly all actives have a fitted effect of over 40% in size
# Numbers stand for hits; 0 = inactive; ? = inconclusive; - = not tested or not shown; ! = not active in a repeat; [ ] = remark or other dose. Unless noted, the call rests on the fitted dose curve; in most records, active means well fitted curve in the direction sought with a large enough effect; inconclusive means small, poorly fitted or top-dose-only effect, or another doubt; inactive means no such curve, though single readings can be large; an effect the other way counts as inactive or inconclusive.
SMILES,IDH1 R132H inh,LDHA inh,ATXN2 expr inh,TGFb inhibitor,HepG2 tox,ATXN viability
O=C1C=CC(=O)N1CCCCCCCCCCN1C(=O)C=CC1=O,0,0,10µM,13µM,0,8.9µM
CCC(C)Sc1cccc(-c2nc3ccc(Cl)cn3c2NCc2ccccc2)c1 (configuration not stated),0,0,0,?,0,0
O=C(O)c1cccc(COc2ccc(CO)cc2Cl)c1,0,0,0.28µM,0,0,0
CCc1ccc(S(=O)(=O)/N=C2\C=C(Nc3cccc(C(=O)O)c3)C(=O)c3ccccc32)cc1,0,0,31.6µM,?,0,25.1µM
N=c1n(CCN2CCCCC2)c2ccccc2n1CC(O)COc1ccccc1 (configuration not stated),0,0,?,11µM!,0,25µM!
COc1ccc(/C=C/C(=O)c2ccc(C)cc2)cc1OC,-,0,-,-,-,-
CCc1cccc(CC)c1NC(=O)/C(C#N)=C/c1ccccc1C(F)(F)F,0,0,?,13µM,0,-
O=[N+]([O-])c1ccc(F)c(CN2CCN(c3ncc(Cc4ccccc4)cn3)CC2)c1,-,0,-,-,-,-
CCOc1cc(/C=N/Nc2cccc(C(=O)O)c2)ccc1OCC(=O)N1CCCCC1,0,0,0[11.3 µM],0,0,0
O=C(Nc1csc([N+](=O)[O-])c1)Nc1c(Cl)cccc1Cl,0,0,-,0,0,0
CCC(=O)Nc1cccc(NC(=S)NC(=O)c2cc3ccccc3o2)c1,0,0,0,0,0,?
COc1cc(-c2nc3ccc(Cl)cn3c2Nc2ccc3c(c2)OCO3)ccc1O,?,0,?,?,0,18µM
CCN(CC)S(=O)(=O)c1ccc2c(c1)c(=O)c(C(=O)NCc1ccccc1Cl)cn2C,0,0,0,0,5.62µM,0
CN(C)CCNC(=O)c1ccc2c(=O)n(Cc3ccc(Cl)cc3)c(=S)[nH]c2c1,0,0,0,?,0,0
NS(=O)(=O)c1ccc(CCNc2nn3c(-c4cccc(OC(F)(F)F)c4)cnc3s2)cc1,-,0,25µM,?,0,?
CCOC(=O)C1CCN(C(=O)CCNC(=O)c2ccccc2OC)CC1,0,0,0,0,0,0
CC1(C)CC2(C)OC2C2(C1)N=NC(=Nc1ccccc1)O2 (configuration not stated),-,0,0,2.82µM,0,22.4µM
CCOCCCNC(=O)/C(C#N)=C/c1ccc([N+](=O)[O-])o1,0,0,?,0,0,19µM
CC(C)CNc1ncnc2c1sc1nc(N3CCOCC3)c3c(c12)CC(C)(C)OC3,0,0,0,0,0,0
CC1CN(C2CCN(S(=O)(=O)c3ccccc3)CC2)CC(C)O1 (configuration not stated),0,-32,0,0,0,0
O=C(Nc1c(Cl)ccc2nsnc12)c1ccc(Br)o1,0,0,-,0,0,0
CCC1CSC(Nc2ccc(C(=O)/C=C/c3ccc(OC)c(OC)c3)cc2)=N1 (configuration not stated),0,0,?,?,0,-
Cc1cc(C2CCCCC2)n(O)c(=O)c1,0,0,17.8µM,?,0,20µM!
CCOC(=O)C1=C(O)/C(=C/c2cn(CC(=O)NCC3CCCO3)c3ccccc23)SC1=Nc1ccc(C)cc1 (configuration not stated),0,0,10µM,0,0,?
CCCCC(=O)NC(c1ccc(Cl)cc1Cl)c1ccc2cccnc2c1O (configuration not stated),0,0,?,?,0,0
SMILES,IDH1 R132H inh,LDHA inh,ATXN2 expr inh,TGFb inhibitor,HepG2 tox,ATXN viability
CCOc1ccccc1N1CCN(c2ncnc3scc(-c4ccc(OC)cc4)c23)CC1,0,0,?,?,0,0
O=C(Nc1cc(C(=O)Nc2ccc(S(=O)(=O)O)cc2S(=O)(=O)O)cc(C(=O)Nc2ccc(S(=O)(=O)O)cc2S(=O)(=O)O)c1)Nc1cc(C(=O)Nc2ccc(S(=O)(=O)O)cc2S(=O)(=O)O)cc(C(=O)Nc2ccc(S(=O)(=O)O)cc2S(=O)(=O)O)c1,-,-38,-,0,0,-
Cc1ccc(Cl)cc1N1CCN(C(=O)c2cnn(-c3ccc(Cl)cc3)c2C2CCNCC2)CC1,0,0,32µM,?,11µM,-
CCC1C/C(=C\c2cc(OC)c(OC)cc2OC)C(=O)/C(=C/c2cc(OC)c(OC)cc2OC)C1 (configuration not stated),0,0,?,?,8.9µM,?
Cc1cc(F)ccc1S(=O)(=O)Nc1ccc2c(c1)CCCN2C(=O)c1cccs1,0,0,?,16µM,0,-
O=C(Nc1cccc(C(F)(F)F)c1)Oc1ccc(Cl)c2cccnc12,0,0,?,7.1µM,14µM,0
Cc1ccc(C)c(CN2CCC(CNC(=O)Nc3ccc(F)c(Cl)c3)CC2)c1,0,0,?,?,18µM,0
CC(=O)Nc1ccc(NC(=O)c2nc(S(=O)(=O)Cc3cccc(C)c3)ncc2Cl)cc1,0,0,?,?,0,?
COC(=O)C1=CN(c2ccc(N3CCOCC3)cc2)C(N)=C(C#N)C1c1ccccc1 (configuration not stated),-,0,-,-,-,-
CCCn1c(N2CCN(Cc3ccc(Cl)cc3)CC2)nc2ccccc21,0,0,-,16µM,0,?
O=C(NC(c1ccc(-c2ccccc2)cc1)c1cnccn1)C1CCN(CCCOc2ccccc2)CC1 (configuration not stated),-,0,?,?,0,32µM
CC(CNCCCn1ccc(NC(=O)OCc2ccccc2)nc1=O)c1ccccc1 (configuration not stated),0,0,0,0,0,0
CCC1Oc2ccc(C)cc2N(CC(=O)N(Cc2cccnc2)Cc2ccc(C)o2)C1=O (configuration not stated),0,0,0,0,0,0
COCCNC(=O)CN1C(=O)CSc2ccc(S(=O)(=O)N3CCOCC3)cc21,0,0,0,0,0,0
O=C(NNC(=O)c1cc2cc3ccccc3nc2s1)c1cccc(Cl)c1,0,-51.4,0,0,0,0
CCc1ccc(C(O)c2ncc(-c3ccc(C(F)(F)F)cc3)[nH]2)cc1 (configuration not stated),-,0,0,16µM,0,0
Cc1ccc(C(=O)CC(=O)c2cc(Cl)ccc2O)cc1,0,0,0,?,0,0
